Source: PubChem BioAssay (Tox21)
Records with an inconclusive call do not appear. Activity calls are given as the source filed them. Unless noted, calls follow the shape of the dose curve; as a rule, active = well fitted curve in the direction sought with a large enough effect in the repeat runs; inconclusive = weak or mixed curves; inactive = no such curve, though single readings can be large; an effect the other way counts as inactive or inconclusive.

How the values were obtained:
[1] = target: Aryl hydrocarbon receptor (Homo sapiens) (UniProt P35869); experiment: qHTS assay to identify small molecule that activate the aryl hydrocarbon receptor (AhR) signaling pathway (AID 743085); details: HepG2 AhR-luc (HG2L7.5c1), luciferase, 24 h; series mostly up to 70.3 µM;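 also: HG2L7.5c1 human HepG2 liver cells with stably integrated DRE-driven firefly reporter; nearly all actives have a fitted effect of over 15% in size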
Sequence of Aryl hydrocarbon receptor (Homo sapiens) (P35869 whole entry, looked up): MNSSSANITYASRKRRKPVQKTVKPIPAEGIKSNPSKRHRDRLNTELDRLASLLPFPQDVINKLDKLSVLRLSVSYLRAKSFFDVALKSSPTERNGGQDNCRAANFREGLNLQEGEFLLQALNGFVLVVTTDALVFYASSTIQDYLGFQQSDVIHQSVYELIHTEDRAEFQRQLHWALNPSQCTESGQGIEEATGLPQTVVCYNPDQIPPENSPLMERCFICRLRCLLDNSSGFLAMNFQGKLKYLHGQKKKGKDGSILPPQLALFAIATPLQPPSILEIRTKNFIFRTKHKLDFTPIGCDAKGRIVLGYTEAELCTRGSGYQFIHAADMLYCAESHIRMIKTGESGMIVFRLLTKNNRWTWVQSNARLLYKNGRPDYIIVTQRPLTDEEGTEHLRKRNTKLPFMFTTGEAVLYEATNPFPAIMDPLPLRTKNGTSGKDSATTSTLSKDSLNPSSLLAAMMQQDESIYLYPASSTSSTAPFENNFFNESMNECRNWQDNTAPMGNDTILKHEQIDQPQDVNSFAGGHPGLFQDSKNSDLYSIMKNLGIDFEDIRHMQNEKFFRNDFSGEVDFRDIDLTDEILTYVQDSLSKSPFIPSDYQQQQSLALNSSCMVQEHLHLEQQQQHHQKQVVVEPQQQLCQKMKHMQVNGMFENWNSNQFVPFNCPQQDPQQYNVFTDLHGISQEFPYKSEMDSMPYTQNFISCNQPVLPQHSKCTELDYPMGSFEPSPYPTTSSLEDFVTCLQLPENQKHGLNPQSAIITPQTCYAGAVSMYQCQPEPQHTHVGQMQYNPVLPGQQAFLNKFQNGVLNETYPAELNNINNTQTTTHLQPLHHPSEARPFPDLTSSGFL
Procedure, shortened: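 Luminescence (ONE-Glo) from a dioxin-responsive-element luciferase reporter in HG2L7.5c1 HepG2 cells after 24 hr compound exposure at 37C; viability measured by CellTiter-Fluor fluorescence beforehand.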

[2] = qHTS assay to identify small molecule that activate the aryl hydrocarbon receptor (AhR) signaling pathway - cell viability counter screen (AID 743086); details: HepG2-AhR-luc viability, CellTiter-Fluor, 24 h; series mostly up to 70.3 µM;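 also: HepG2 liver cells carrying the AhR DRE luciferase reporter; nearly all actives have a fitted effect of over 45% in size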
Procedure, shortened: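 HepG2-AhR-luc (HG2L7.5c1) cells, 4000/well, were preincubated 5 h at 37C, exposed to compound in qHTS format for 24 hr at 37C, then given CellTiter-Fluor for 30 min; viability was read as fluorescence in the reporter wells.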

[3] = target: Peroxisome proliferator-activated receptor gamma (Homo sapiens) (UniProt P37231); experiment: qHTS assay to identify small molecule agonists of the peroxisome proliferator-activated receptor gamma (PPARg) signaling pathway (AID 743094; active = well fitted activation curve with a large enough effect in the signal ratio in the repeat runs, not every such curve was filed as active; the % refers to the signal ratio); details: HEK293H PPARg-UAS-bla, beta-lactamase FRET ratio, 17 h; series mostly up to 57 µM
Sequence of Peroxisome proliferator-activated receptor gamma (Homo sapiens) (P37231 whole entry, looked up): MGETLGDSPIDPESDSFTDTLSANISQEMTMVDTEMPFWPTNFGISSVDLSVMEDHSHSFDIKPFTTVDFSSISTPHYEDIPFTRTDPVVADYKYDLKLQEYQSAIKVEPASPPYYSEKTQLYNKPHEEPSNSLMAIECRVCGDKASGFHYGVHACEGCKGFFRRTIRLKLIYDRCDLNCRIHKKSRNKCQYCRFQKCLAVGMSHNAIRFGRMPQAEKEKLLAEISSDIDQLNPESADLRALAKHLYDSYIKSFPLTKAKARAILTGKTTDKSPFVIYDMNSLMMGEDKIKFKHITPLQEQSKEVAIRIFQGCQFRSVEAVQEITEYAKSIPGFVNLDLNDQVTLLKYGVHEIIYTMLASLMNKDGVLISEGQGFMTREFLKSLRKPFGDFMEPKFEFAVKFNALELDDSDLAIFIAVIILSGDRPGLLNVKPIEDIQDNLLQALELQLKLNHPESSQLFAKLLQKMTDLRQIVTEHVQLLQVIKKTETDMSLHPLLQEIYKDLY
Procedure, shortened: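 Quantitative HTS agonist mode: stable HEK293H line with UAS-beta-lactamase reporter under PPARg control, 17 h compound exposure at 37C, fluorescence after 1 h FRET substrate loading at room temperature.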

[4] = qHTS assay to identify small molecule antagonists of the peroxisome proliferator-activated receptor gamma (PPARg) signaling pathway - cell viability counter screen (AID 743194); details: PPARg-bla HEK293H viability, CellTiter-Glo luminescence, 17 h, co-treated with 50 nM rosiglitazone; series mostly up to 62.6 µM; also: nearly all actives have a fitted effect of over 55% in size
Procedure, shortened: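 PPARg-UAS-bla HEK293H cells were plated, rested 5 h at 37 C, then treated with compounds plus rosiglitazone (50 nM final) for 17 h at 37 C; viability was then read by CellTiter-Glo luminescence after 30 min at room temperature.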

[5] = qHTS assay for small molecule agonists of the antioxidant response element (ARE) signaling pathway (AID 743202; active = well fitted activation curve with a large enough effect in the signal ratio in the repeat runs, not every such curve was filed as active; the % refers to the signal ratio); details: HepG2 ARE-bla reporter, beta-lactamase FRET, 16 h; series mostly up to 73.3 µM
Procedure, shortened: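 Read-out: LiveBLAzer B/G FRET substrate fluorescence after 2 h at room temperature, following 16 h compound treatment at 37 C of HepG2 cells carrying an ARE-driven beta-lactamase reporter.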

[6] = qHTS assay for small molecule agonists of the antioxidant response element (ARE) signaling pathway - cell viability counter screen (AID 743203; calls by dose curve; also: nearly all actives have a fitted effect of over 55% in size); details: ARE-bla HepG2 viability, CellTiter-Glo luminescence, 16 h; series mostly up to 73.3 µM
Procedure, shortened: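 Seeded at 2,000 cells/well, ARE-bla HepG2 cells were incubated 5 hrs before compound addition. After 16 hrs of treatment at 37C with 5% CO2, CellTiter-Glo reagent was added and luminescence read 30 min later.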

[7] = qHTS assay for small molecule activators of the heat shock response signaling pathway - cell viability counter screen (AID 743209); details: HSE-bla HeLa viability, CellTiter-Glo luminescence, 5 h; series mostly up to 62.6 µM; also: nearly all actives have a fitted effect of over 50% in size
Procedure, shortened: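 First, HSE-bla HeLa cells were seeded at 1500 cells/well and kept overnight at 37 C. Next, compounds were pinned in and incubated 5 h. After the FRET substrate step, CellTiter-Glo was added and luminescence read 30 min later.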

[8] = qHTS assay for small molecule activators of the heat shock response signaling pathway (AID 743210; active = well fitted activation curve with a large enough effect in the signal ratio in the repeat runs, with a control signal flat, not every such curve was filed as active; the % refers to the signal ratio); details: HeLa HSE-bla reporter, beta-lactamase ratio, 5 h; series mostly up to 62.6 µM
Procedure, shortened: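 HSE-bla HeLa cells (beta-lactamase reporter under heat shock response elements) were exposed to compounds for 5 h at 37 C, then loaded with LiveBLAzer B/G FRET substrate for 2.5 h at room temperature before fluorescence reading.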

[9] = qHTS assay to identify small molecule agonists of the peroxisome proliferator-activated receptor delta (PPARd) signaling pathway - cell viability counter screen (AID 743211); details: PPARd-bla HEK293H viability, CellTiter-Glo luminescence, 17 h; series mostly up to 62.6 µM; also: nearly all actives have a fitted effect of over 55% in size
Procedure, shortened: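 Viability was measured as CellTiter-Glo luminescence (30 min, room temperature) in the same wells as the beta-lactamase readout. GeneBLAzer PPARd UAS-bla HEK293H cells received compound after 5 h plating and were incubated 17 h at 37 C.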

[10] = target: Peroxisome proliferator-activated receptor delta (Homo sapiens) (UniProt Q03181); experiment: qHTS assay to identify small molecule agonists of the peroxisome proliferator-activated receptor delta (PPARd) signaling pathway (AID 743212; calls by dose curve); details: HEK293H PPARd-UAS-bla, beta-lactamase FRET ratio, 17 h; series mostly up to 62.6 µM
Sequence of Peroxisome proliferator-activated receptor delta (Homo sapiens) (Q03181 whole entry, looked up): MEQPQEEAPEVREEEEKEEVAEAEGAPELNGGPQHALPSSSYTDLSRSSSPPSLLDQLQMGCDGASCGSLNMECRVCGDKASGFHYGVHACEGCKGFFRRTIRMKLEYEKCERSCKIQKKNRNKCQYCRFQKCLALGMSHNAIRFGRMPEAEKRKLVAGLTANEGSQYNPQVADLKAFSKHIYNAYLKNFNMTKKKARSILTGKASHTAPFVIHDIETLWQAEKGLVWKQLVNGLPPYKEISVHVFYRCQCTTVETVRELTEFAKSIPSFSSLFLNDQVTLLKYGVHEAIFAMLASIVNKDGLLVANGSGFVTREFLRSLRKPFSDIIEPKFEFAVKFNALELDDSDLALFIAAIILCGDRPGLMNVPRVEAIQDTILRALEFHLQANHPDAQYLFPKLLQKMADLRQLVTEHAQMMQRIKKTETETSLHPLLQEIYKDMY
Procedure, shortened: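 GeneBLAzer PPARd UAS-bla HEK293H cells (beta-lactamase reporter under UAS control), plated and rested 5 h at 37 C, then exposed to compounds in DMSO at 37 C; LiveBLAzer B/G FRET substrate added, 2 h room temperature, fluorescence read.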

[11] = qHTS assay to identify small molecule antagonists of the peroxisome proliferator-activated receptor delta (PPARd) signaling pathway - cell viability counter screen (AID 743213); details: PPARd-bla HEK293H viability, CellTiter-Glo luminescence, 17 h; series mostly up to 62 µM; also: nearly all actives have a fitted effect of over 50% in size
Procedure, shortened: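 In this counter screen, HEK293H cells carrying a UAS-beta-lactamase reporter are co-treated with test compounds and 300 nM L165041 (final) for 17 h at 37 C; cell viability is quantified by CellTiter-Glo luminescence.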

[12] = qHTS assay to identify small molecule antagonists of the farnesoid-X-receptor (FXR) signaling pathway - cell viability counter screen (AID 743221; active = well fitted cell-killing curve with a large enough effect in the repeat runs, not every such curve was filed as active; also: nearly all actives have a fitted effect of over 50% in size); details: FXR-bla HEK293T viability, CellTiter-Glo luminescence, 16 h; series mostly up to 62.6 µM
Procedure, shortened: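 Cytotoxicity counter screen run in the FXR-bla reporter wells: HEK 293T cells exposed to compound with 50 uM (final) chenodeoxycholic acid for 16 h, 37 C, then viability measured by CellTiter-Glo luminescence after 30 min, room temperature.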

[13] = target: Vitamin D3 receptor (Homo sapiens) (UniProt P11473); experiment: qHTS assay to identify small molecule antagonists of the vitamin D receptor (VDR) signaling pathway (AID 743223; active = well fitted inhibition curve with a large enough effect in the signal ratio in the repeat runs, not every such curve was filed as active; the % refers to the signal ratio); details: VDR-UAS-bla HEK293T, beta-lactamase FRET ratio, 16 h; series mostly up to 61 µM
Sequence of Vitamin D3 receptor (Homo sapiens) (P11473 whole entry, looked up): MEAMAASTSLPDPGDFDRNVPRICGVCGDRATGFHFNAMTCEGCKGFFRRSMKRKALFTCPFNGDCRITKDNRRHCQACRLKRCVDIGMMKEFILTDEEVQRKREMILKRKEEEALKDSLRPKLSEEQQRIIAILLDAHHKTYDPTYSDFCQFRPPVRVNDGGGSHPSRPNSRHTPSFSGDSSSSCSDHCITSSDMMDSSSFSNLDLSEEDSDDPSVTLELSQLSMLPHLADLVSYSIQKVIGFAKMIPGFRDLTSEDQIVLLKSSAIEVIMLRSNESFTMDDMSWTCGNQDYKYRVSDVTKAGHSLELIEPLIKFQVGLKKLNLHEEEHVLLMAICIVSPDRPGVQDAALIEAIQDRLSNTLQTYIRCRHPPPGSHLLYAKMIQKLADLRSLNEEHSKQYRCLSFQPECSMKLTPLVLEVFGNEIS
Procedure, shortened: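 Antagonist mode: compound added to VDR-bla cells alongside agonist 1alpha,25-dihydroxyvitamin D3 (3 nM final), incubation 16 h at 37C. Read-out is LiveBLAzer FRET fluorescence, 2 h at room temperature.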

[14] = qHTS assay to identify small molecule agonists of the vitamin D receptor (VDR) signaling pathway - cell viability counter screen (AID 743224); details: VDR-bla HEK293T viability, CellTiter-Glo luminescence, 16 h; series mostly up to 62.6 µM; also: nearly all actives have a fitted effect of over 50% in size
Procedure, shortened: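 Viability is measured in the same wells as the VDR-bla reporter assay: after 16 h compound treatment and 2 h substrate loading, CellTiter-Glo is added and luminescence read 30 min later.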

[15] = qHTS assay to identify small molecule agonists of the farnesoid-X-receptor (FXR) signaling pathway - cell viability counter screen (AID 743218); details: FXR-bla HEK293T viability, CellTiter-Glo luminescence, 16 h; series mostly up to 62.6 µM; also: nearly all actives have a fitted effect of over 45% in size
Procedure, shortened: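 Cytotoxicity counter-screen run in parallel, same wells: FXR-UAS-bla HEK 293T cells dosed 16 h at 37 C, viability read by CellTiter-Glo luminescence after 30 min at room temperature.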

[16] = target: Bile acid receptor (Homo sapiens) (UniProt Q96RI1); experiment: qHTS assay to identify small molecule agonists of the farnesoid-X-receptor (FXR) signaling pathway (AID 743220; active = well fitted activation curve with a large enough effect in the signal ratio in the repeat runs, not every such curve was filed as active; the % refers to the signal ratio); details: HEK293T FXR-UAS-bla, beta-lactamase FRET ratio, 16 h; series mostly up to 62.6 µM
Sequence of Bile acid receptor (Homo sapiens) (Q96RI1 whole entry, looked up): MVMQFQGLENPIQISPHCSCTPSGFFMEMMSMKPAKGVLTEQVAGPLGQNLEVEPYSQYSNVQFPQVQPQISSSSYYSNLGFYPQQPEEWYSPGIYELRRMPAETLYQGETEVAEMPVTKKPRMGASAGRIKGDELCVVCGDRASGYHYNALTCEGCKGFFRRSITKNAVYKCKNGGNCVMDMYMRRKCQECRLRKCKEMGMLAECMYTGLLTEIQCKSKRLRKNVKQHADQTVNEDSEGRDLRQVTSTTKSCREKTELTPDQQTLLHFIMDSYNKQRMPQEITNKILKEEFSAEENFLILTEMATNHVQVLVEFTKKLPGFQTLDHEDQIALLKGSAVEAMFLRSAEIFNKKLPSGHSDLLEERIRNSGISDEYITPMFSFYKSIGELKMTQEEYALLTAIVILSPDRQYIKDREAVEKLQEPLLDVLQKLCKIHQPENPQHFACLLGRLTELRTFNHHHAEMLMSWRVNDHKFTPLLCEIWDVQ
Procedure, shortened: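 Beta-lactamase reporter under UAS control in GeneBLAzer FXR HEK 293T cells (5000/well) measured with LiveBLAzer FRET substrate after 2 h at room temperature. Compound exposure lasted 16 h at 37C.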

[17] = target: Bile acid receptor (Homo sapiens) (UniProt Q96RI1); experiment: qHTS assay to identify small molecule antagonists of the farnesoid-X-receptor (FXR) signaling pathway (AID 743217; active = well fitted inhibition curve with a large enough effect in the signal ratio in the repeat runs, not every such curve was filed as active; the % refers to the signal ratio); details: HEK293T FXR-UAS-bla, beta-lactamase ratio, CDCA-stimulated, 16 h; series mostly up to 62.6 µM
Procedure, shortened: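 Antagonist mode against 50 uM (final) chenodeoxycholic acid stimulation in FXR-bla HEK 293T cells, 16 h at 37 °C. Inhibition detected as reduced beta-lactamase activity via LiveBLAzer B/G FRET fluorescence after 2 h at room temperature.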

[18] = target: Vitamin D3 receptor (Homo sapiens) (UniProt P11473); experiment: qHTS assay to identify small molecule agonists of the vitamin D receptor (VDR) signaling pathway (AID 743222; calls by dose curve); details: HEK293T VDR-UAS-bla, beta-lactamase FRET ratio, 16 h; series mostly up to 63.5 µM
Procedure, shortened: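 Quantitative HTS agonist-mode screen: compounds in DMSO were pin-transferred onto VDR-bla cells and incubated 16 h at 37C, 5% CO2. Reporter activity was detected with LiveBLAzer B/G FRET substrate after 2 h at room temperature.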

[19] = target: Peroxisome proliferator-activated receptor delta (Homo sapiens) (UniProt Q03181); experiment: qHTS assay to identify small molecule antagonists of the peroxisome proliferator-activated receptor delta (PPARd) signaling pathway (AID 743215; active = well fitted inhibition curve with a large enough effect in the signal ratio in the repeat runs, not every such curve was filed as active; the % refers to the signal ratio;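 also: cells stimulated with agonist L165041 at 300 nM final during compound exposure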); details: HEK293H PPARd-UAS-bla, beta-lactamase FRET ratio, antagonist, 17 h; series mostly up to 62 µM
Procedure, shortened: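 Inhibition of L165041-driven (300 nM final) PPARd signaling is scored in HEK293H UAS-bla cells. Exposure lasts 17 h at 37 C; beta-lactamase activity is then read by FRET substrate fluorescence after 2 h at room temperature.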

Measured: Potency

CCCCN1C[C@H](O)[C@@H](O)[C@H](O)[C@H]1CO
not listed: [15] | [16] | [17] | [18] | [19]
inactive: all other assays above

O=Cc1ccc(F)c(Br)c1
not listed: [16] | [17] | [18] | [19]
inactive: all other assays above

CCC/C=C/CO
not listed: [7] | [14] | [17] | [18] | [19]
inactive: all other assays above

OCCN(CCO)c1ccccc1
not listed: [7] | [10] | [14] | [19]
inactive: all other assays above

Oc1ccccc1F
not listed: [10] | [17] | [19]
inactive: all other assays above

C=CCCCCCCCCO
not listed: [6] | [10] | [13] | [16] | [17] | [18] | [19]
inactive: all other assays above

CC(C)CC(=O)OCc1ccccc1
not listed: [16] | [17] | [18] | [19]
inactive: all other assays above

CN1C(=O)CC(c2ccccc2)C1=O (configuration not stated)
not listed: [10] | [13] | [17] | [18] | [19]
inactive: all other assays above

C=Cc1ccccc1
not listed: [7] | [16] | [17] | [19]
inactive: all other assays above

CC(C)c1ccccc1
not listed: [7] | [8] | [9] | [10] | [11] | [14] | [18] | [19]
inactive: all other assays above

C[C@@H](N)C(=O)O
not listed: [7] | [8] | [9] | [14] | [16] | [17] | [18] | [19]
inactive: all other assays above

Cc1c(-c2ccccc2)oc2c(C(=O)OCCN3CCCCC3)cccc2c1=O
not listed: [6] | [12] | [16] | [17]
inactive: all other assays above

CC(C)(C)c1ccc(OC(=O)c2ccccc2O)cc1
not listed: [10] | [14] | [19]
inactive: all other assays above

CCCCCCC
not listed: [8] | [10] | [13] | [14] | [18] | [19]
inactive: all other assays above

O=C1CCCCC1C1CCCCC1 (configuration not stated)
not listed: [16] | [17] | [19]
inactive: all other assays above

CC(C)C(=O)OCC(C)(C)C(O)C(C)C (configuration not stated)
not listed: [14] | [17] | [18] | [19]
inactive: all other assays above

CN1CCN(C2=Nc3ccccc3Oc3ccc(Cl)cc32)CC1
inactive: [1] | [2] | [3] | [4] | [5] | [7] | [8] | [9] | [19] | [13]

OCCN1CCN(CCO)CC1
not listed: [10] | [14] | [16] | [17]
inactive: all other assays above

C[C@]12CCC(=O)C=C1CC[C@@H]1[C@@H]2CC[C@@]2(C)[C@H]1CC[C@]2(O)C(=O)CO
not listed: [10] | [16] | [17] | [19]
inactive: all other assays above
